17 compounds from PubChem BioAssay (NCATS) can be followed below.

Records with an inconclusive call do not appear. Calls of active or inactive are those of the source. Unless noted, calls come from the whole dose curve; as a rule, active = well fitted curve in the direction sought with a large enough effect; inconclusive = small, poorly fitted or top-dose-only effect, or another doubt; inactive = no such curve, though single readings can be large; an effect the other way counts as inactive or inconclusive.

The nature of assay [1]: NCATS anti-infectives library activity on HEK293 viability as a counter-qHTS vs the C. elegans viability qHTS (AID 1745854).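 Note: HEK293 cells exposed to compounds for 24 hr before the viability read; % is set by controls: 0 for no effect and ±100 for the full control effect.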 The procedure, abridged: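 Compound titrations (final up to 41.7 uM) were incubated with HEK293 cells for 24 hr at 37C under 5% CO2. Viable cells were quantified with CellTiter-Glo after 10 min at ambient temperature.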
Background: In qHTS, concentration-response curves come from the screen itself.

The target in assay [2] is Glutathione peroxidase 1 (Homo sapiens) (UniProt P07203). Briefly: Primary qHTS Assay for Inhibitors of Recombinant Selenoprotein Glutathione Peroxidase 1 (GPX1) (AID 1845191). Note: nearly all actives have a fitted effect of over 65% in size. Note: potency is the fitted concentration of half-maximal effect. The procedure, abridged:
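NADPH consumption tracked by fluorescence at 340/450 nm between t=0 and t=15 min, room temperature. Final mix: 10 nM GPX1, 100 nM glutathione reductase, 1 mM GSH, 0.5 mM NADPH, 0.5 mM cumene hydroperoxide, 0.01% BSA; 30 min compound–enzyme preincubation.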

Assay [3] concerns the target Phospholipid hydroperoxide glutathione peroxidase GPX4 (Homo sapiens) (UniProt P36969). Briefly: Primary qHTS Assay for Inhibitors of Recombinant Selenoprotein Glutathione Peroxidase 4 (GPX4) (AID 1845192). For activity change, negative = inhibition: % is set by controls: 0 for no effect and ±100 for the full control effect. Note: nearly all actives have a fitted effect of over 65% in size. The method, boiled down: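 NADPH consumption followed by fluorescence at 340/450 nm, t=0 and after 15 min at room temperature. Reaction started with cumene hydroperoxide (0.5 mM final) after 30 min compound–GPX4 preincubation; final 200 nM GPX4, 100 nM GR, 1 mM GSH, 0.5 mM NADPH.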

Assay [4] concerns the target Luciferin 4-monooxygenase (Photinus pyralis) (UniProt P08659). Put plainly: Primary firefly luciferase (FLuc) qHTS assay for identification of artifact compounds. (AID 1845220).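 For activity change, negative = inhibition: plate controls were DMSO vehicle for no effect and no enzyme for full effect.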 Note: nearly all actives have a fitted effect of over 60% in size. To be noted: outcome: dose series up to 54.1 µM unless noted. The method, boiled down: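 FLuc 10 nM; luciferin 10 uM; ATP 10 uM; Tris-acetate pH 7.6, Mg-acetate 10 mM; 15 min RT preincubation; 5 min reaction; luminescence.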

Assay [5] is described as follows: Primary fluorescence-based thiol-reactive (MSTI) qHTS assay for identification of artifact compounds. (AID 1845221).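 Note: thiol-reactive compounds lower the probe fluorescence signal; nearly all actives have a fitted effect of over 65% in size.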 The procedure, abridged:
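Probe: MSTI 4 uM, PBS pH 7.4, 2% DMSO. Incubation 1 h, RT, light-protected. Readout fluorescence 525/598 nm.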

Assay [6] relates to Nanoluciferase (engineered Oplophorus gracilirostris luciferase). Briefly: Primary Nanoluciferase (NLuc) qHTS assay for identification of artifact compounds. (AID 1845222).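 Note: NLuc secreted into diluted conditioned medium of S16 cells; 0% = DMSO and -100% = no enzyme.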 The procedure, abridged: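 NLuc from S16 cell medium (1:55) plus test compounds, 15 min, room temperature. Luminescence after Nano-Glo (1:100) addition, 5 min.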
The target of assay [7] is Catechol O-methyltransferase (Homo sapiens) (UniProt P21964). Put plainly: Confirmatory Screen for Target Class Profiling of Small Molecule Inhibitors of Methyltransferases (AID 1745852; calls by dose curve; note: potency is the fitted concentration of half-maximal effect; for activity change, negative = inhibition: % is set by controls: 0 for no effect and ±100 for the full control effect). To be noted: MTase-Glo luminescence, SAH detection, recombinant enzyme; measured here: COMT max response; stronger effect = lower value.
In assay [8] the target is Guanidinoacetate N-methyltransferase (Homo sapiens) (UniProt Q14353). The description is as above. To be noted: MTase-Glo luminescence, SAH detection, recombinant enzyme; for activity change, negative = inhibition: at 57.3 µM (top of the series).
Assay [9] concerns the target Nicotinamide N-methyltransferase (Homo sapiens) (UniProt P40261). The description is as above. Particulars: MTase-Glo luminescence, SAH detection, recombinant enzyme; measured here: NNMT max response; stronger effect = lower value.
Assay [10] concerns the target Phenylethanolamine N-methyltransferase (Homo sapiens) (UniProt P11086). The assay is described as above. Particulars: MTase-Glo luminescence, SAH detection, recombinant enzyme; measured here: PNMT max response; stronger effect = lower value.
The target in assay [11] is Metallo-beta-lactamase type 2 (Klebsiella pneumoniae) (UniProt C7C422). Briefly: qHTS to identify inhibitors of the New Delhi Metallo-beta-lactamase (NDM): assay validation screen against the NCATS LOPAC Collection (AID 1794843).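 Note: nitrocefin turnover by NDM-1 measured as 485 nm absorbance at plateau; % is set by controls: 0 for no effect and ±100 for the full control effect.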 The procedure, abridged:
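Enzyme 2 nM final, 50 mM HEPES pH 7.0, 1 uM ZnSO4, 0.01% Tween20; cpds in DMSO, preincub w/ enzyme; + nitrocefin (50 uM stock); A485 at plateau; no-enzyme column as blank.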

Assay [12] has as its target Rap guanine nucleotide exchange factor 4 (Homo sapiens) (UniProt Q8WZA2). Briefly: Confirmatory qHTS for agonist of cAMP-regulated guanine nucleotide exchange factor 4 (EPAC2) (AID 1645884).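 Note: nucleotide exchange releases bodipy-GDP from Rap1 and this lowers its fluorescence; % is set by controls: 0 for no effect and ±100 for the full control effect; nearly all actives have a fitted effect of over 65% in size.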
Assay [13] has the same target. Put plainly: Confirmatory qHTS for antagonist of cAMP-regulated guanine nucleotide exchange factor 4 (EPAC2) (AID 1645885). Note: % is set by controls: 0 for no effect and ±100 for the full control effect; nearly all actives have a fitted effect of over 25% in size.
Assay [14] in a line: Viability counterscreen for antagonist of constitutive androstane receptor (CAR) against the NCATS DSHEA and TCM libraries (AID 1794837).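 Note: compound exposure lasted 24 h before viability reading; 0% is about no effect.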 The procedure, abridged: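 HepG2-CYP2B6-hCAR cells (2,500/well) were allowed to attach for 5 h, then exposed to compounds with 48 uM CITCO for 24 h at 37C. Viability was read by CellTiter-Fluor fluorescence after 1 h.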
A short description of assay [15]: Viability counterscreen for agonist of constitutive androstane receptor (CAR) against the NCATS DSHEA and TCM libraries (AID 1794838). Note: 0% is about no effect. The procedure, abridged:
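HepG2-CYP2B6-hCAR cells (2,500/well) attached 5 h, then got compounds plus 0.75 uM PK11195 final. After 24 h at 37C, viability read by CellTiter-Fluor fluorescence (Ex/Em 405/540 nm).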
In general terms: Counterscreens check selectivity or assay interference.

The target in assay [16] is Nuclear receptor subfamily 1 group I member 3 (Homo sapiens) (UniProt Q14994). Briefly: Primary qHTS for agonist of constitutive androstane receptor (CAR) against the NCATS DSHEA and TCM libraries (AID 1794839).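 Note: HepG2 cells expressing human CAR with a CYP2B6 reporter plus PK11195 antagonist; 0% is about no effect.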 The method, boiled down:
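HepG2-CYP2B6-hCAR cells (2,500/well) were attached for 5 h, then treated for 24 h at 37 °C with compounds plus 0.75 µM PK11195. Luciferase luminescence (ONE-Glo) was read, with CellTiter-Fluor viability (Ex/Em 405/540 nm).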

Assay [17] can be described thus: HepG2 viability counterscreen (readout 1: protease activity) against the NCATS DSHEA and TCM libraries (AID 1794841).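 Note: cells exposed to compounds for about 24 h before the protease read; 0% is about no effect.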 The procedure, abridged:
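HepG2 cells (1,000 cells/well) attached ~4 h, then treated ~24 h at 37C with substances. Protease activity read by GF-AFC (25 uM final, 30 min, Ex/Em 380/510 nm); ATP content then by CellTiter-Glo luminescence.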

Chain of Glutathione peroxidase 1 (Homo sapiens) (P07203 whole entry, looked up): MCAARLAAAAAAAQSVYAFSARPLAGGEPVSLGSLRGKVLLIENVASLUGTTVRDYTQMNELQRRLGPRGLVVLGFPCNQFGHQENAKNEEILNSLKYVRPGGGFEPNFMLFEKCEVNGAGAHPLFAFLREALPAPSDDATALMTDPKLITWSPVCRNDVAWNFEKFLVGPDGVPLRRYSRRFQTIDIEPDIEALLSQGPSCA
Chain of Phospholipid hydroperoxide glutathione peroxidase GPX4 (Homo sapiens) (P36969 whole entry, looked up): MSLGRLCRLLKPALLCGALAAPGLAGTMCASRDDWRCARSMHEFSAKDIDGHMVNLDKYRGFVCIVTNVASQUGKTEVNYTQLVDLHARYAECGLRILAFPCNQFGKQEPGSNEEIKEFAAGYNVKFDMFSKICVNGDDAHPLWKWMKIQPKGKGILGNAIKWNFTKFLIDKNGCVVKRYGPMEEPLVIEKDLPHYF
Chain of Catechol O-methyltransferase (Homo sapiens) (P21964 whole entry, looked up): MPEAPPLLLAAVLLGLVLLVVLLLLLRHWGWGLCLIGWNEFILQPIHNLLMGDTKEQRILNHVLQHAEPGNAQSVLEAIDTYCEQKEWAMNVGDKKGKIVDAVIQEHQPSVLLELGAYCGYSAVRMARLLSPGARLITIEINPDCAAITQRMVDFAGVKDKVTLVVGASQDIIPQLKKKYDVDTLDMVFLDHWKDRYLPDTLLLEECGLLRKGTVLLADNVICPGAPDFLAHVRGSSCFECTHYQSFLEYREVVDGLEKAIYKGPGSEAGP
Chain of Metallo-beta-lactamase type 2 (Klebsiella pneumoniae) (C7C422 whole entry, looked up): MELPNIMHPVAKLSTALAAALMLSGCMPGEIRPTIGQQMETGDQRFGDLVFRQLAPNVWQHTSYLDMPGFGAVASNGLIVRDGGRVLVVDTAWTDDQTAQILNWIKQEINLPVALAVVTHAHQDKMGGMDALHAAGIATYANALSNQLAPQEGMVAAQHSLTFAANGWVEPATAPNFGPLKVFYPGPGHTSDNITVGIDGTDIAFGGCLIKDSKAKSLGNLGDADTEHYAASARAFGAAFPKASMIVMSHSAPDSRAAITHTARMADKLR
Chain of Phenylethanolamine N-methyltransferase (Homo sapiens) (P11086 whole entry, looked up): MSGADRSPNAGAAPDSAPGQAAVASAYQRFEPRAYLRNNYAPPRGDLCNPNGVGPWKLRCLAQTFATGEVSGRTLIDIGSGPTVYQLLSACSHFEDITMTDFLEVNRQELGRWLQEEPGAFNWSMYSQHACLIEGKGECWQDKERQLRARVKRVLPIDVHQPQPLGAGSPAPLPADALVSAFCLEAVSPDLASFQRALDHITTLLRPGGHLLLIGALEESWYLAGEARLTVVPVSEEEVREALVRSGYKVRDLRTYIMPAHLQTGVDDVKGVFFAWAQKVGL
Chain of Nicotinamide N-methyltransferase (Homo sapiens) (P40261 whole entry, looked up): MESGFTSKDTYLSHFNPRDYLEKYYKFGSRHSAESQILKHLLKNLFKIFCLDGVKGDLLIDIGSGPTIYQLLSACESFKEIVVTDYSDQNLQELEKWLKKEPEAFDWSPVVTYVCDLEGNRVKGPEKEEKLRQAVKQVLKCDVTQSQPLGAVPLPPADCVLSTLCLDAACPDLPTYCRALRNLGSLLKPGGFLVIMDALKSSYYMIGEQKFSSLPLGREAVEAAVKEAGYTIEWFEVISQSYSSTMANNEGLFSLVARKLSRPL
Chain of Nuclear receptor subfamily 1 group I member 3 (Homo sapiens) (Q14994 whole entry, looked up): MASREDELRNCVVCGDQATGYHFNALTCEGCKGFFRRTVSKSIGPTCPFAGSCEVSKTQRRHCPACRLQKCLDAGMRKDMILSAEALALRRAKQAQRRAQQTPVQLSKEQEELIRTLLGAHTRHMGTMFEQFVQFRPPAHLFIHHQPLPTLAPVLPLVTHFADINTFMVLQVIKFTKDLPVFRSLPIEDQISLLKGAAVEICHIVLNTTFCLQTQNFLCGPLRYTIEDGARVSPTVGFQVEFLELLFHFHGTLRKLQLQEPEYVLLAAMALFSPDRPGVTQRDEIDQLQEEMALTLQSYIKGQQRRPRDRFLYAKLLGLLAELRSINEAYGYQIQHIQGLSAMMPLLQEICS
Chain of Rap guanine nucleotide exchange factor 4 (Homo sapiens) (Q8WZA2 whole entry, looked up): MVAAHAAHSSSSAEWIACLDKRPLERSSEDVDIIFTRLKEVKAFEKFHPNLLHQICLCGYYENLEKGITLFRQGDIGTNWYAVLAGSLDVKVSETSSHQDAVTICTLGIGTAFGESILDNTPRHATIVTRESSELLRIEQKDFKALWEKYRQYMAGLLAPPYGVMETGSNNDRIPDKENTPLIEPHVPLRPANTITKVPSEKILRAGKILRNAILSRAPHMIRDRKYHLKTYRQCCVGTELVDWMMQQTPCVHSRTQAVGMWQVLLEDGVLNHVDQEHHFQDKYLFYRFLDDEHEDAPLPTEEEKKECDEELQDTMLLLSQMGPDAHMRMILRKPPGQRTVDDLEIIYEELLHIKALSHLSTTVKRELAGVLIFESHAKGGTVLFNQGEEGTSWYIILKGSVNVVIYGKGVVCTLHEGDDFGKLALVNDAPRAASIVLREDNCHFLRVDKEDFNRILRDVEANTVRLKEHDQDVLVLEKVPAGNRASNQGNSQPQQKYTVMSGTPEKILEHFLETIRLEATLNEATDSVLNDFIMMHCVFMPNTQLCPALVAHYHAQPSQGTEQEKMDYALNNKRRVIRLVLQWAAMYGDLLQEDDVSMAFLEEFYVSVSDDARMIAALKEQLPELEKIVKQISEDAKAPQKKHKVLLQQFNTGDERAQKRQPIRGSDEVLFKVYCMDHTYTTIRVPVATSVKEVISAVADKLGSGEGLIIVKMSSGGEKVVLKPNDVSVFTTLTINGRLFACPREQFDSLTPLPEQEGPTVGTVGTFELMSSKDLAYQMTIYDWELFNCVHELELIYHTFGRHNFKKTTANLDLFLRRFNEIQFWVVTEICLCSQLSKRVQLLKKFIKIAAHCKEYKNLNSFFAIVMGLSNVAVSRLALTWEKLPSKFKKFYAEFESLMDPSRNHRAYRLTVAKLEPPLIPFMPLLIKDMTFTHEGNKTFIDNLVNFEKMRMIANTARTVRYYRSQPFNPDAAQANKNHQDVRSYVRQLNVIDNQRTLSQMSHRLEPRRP

Take `COc1ccc2cc1Oc1ccc(cc1)C[C@H]1c3c(cc4c(c3Oc3cc5c(cc3OC)CCN(C)[C@@H]5C2)OCO4)CCN1C`: the outcome in assay [1], in [4] and in [6] was “inactive” throughout. For the same compound, the Potency entry in assay [2], in [3] and in assay [5] was “inactive” throughout.

With `CCCCCCCCCCCCCCCC(=O)NCCO`, the outcome in assay [1] is “inactive”.

For `CN(C)CC[C@@H](c1ccc(Cl)cc1)c1ccccn1`, the activity is -1.71% in assay [7], -7.31% in assay [9] and -1.72% in assay [10]. Further, the activity change, negative = inhibition in assay [8] worked out at 2.46%. Besides, the outcome in [11] is “inactive”. In addition, the Potency result in assay [2] and in assay [3] was “inactive” throughout.

On to `NC(=O)c1ncn([C@@H]2O[C@H](CO)[C@@H](O)[C@H]2O)n1`, for which the outcome in assay [1] and in [11] was “inactive” each time. Moreover, the Potency entry in [2] and in assay [3] was “inactive” each time.

In the case of `Cc1ccc2nc(N)[nH]c(=O)c2c1Sc1ccncc1`, the activity in assay [7] is -5.5%; in assay [9], 1.11%; in assay [10], 1.12%. Further, in assay [8], the activity change, negative = inhibition was 2.89%. Besides, the Potency entry in assay [2] and in [3] was “inactive” in each case. In addition, the outcome in assay [4] and in [6] was “inactive” throughout.

`Cc1cc(C(C#N)c2ccc(Cl)cc2)c(Cl)cc1NC(=O)c1cc(I)cc(I)c1O` (centres undefined): the figures for the activity in assay [7], in [9] and in assay [10] were -21.3%, -81.7% and -74.7%, respectively. Further, in assay [8], the Potency was 30.4 µM (active). Also, the Potency entry in assay [2], in assay [3] and in assay [5] was “inactive” in each case. For the same compound, the outcome in assay [6] is “inactive”.

As to `Cc1ncc(COP(=O)(O)O)c(C=O)c1O`, the outcome in assay [1] is “inactive”. In addition, the Potency result in assay [2] and in assay [3] was “inactive” throughout.

In the case of `CC1(C)Oc2ccc(C#N)cc2[C@@H](N2CCCC2=O)[C@@H]1O`, the Potency entry in [12] and in assay [13] was “inactive” each time.

With `Nc1nc2c(ncn2CCC(CO)CO)c(=O)[nH]1`, the outcome in assay [1], in assay [4] and in [6] was “inactive” throughout. The Potency entry in [2], in [3] and in [5] was “inactive” each time.

For `CC1=C(C/C=C(\C)CCC[C@H](C)CCC[C@H](C)CCCC(C)C)C(=O)c2ccccc2C1=O`, the outcome in assay [14], in [15], in assay [16] and in [17] was “inactive” throughout.

`O=C1O[C@H]([C@@H](O)CO)C(O)=C1O`: the outcome in [14], in [15], in [16] and in [17] was “inactive” in each case.

Consider `CC(C(O)c1ccc(O)cc1)N1CCC(Cc2ccccc2)CC1` (centres undefined), for which the outcome in assay [11] and in assay [6] was “inactive” in each case. In addition, the Potency result in assay [2], in [3] and in [5] was “inactive” each time. In addition, in [4], the outcome is “inactive [at 25.7 µM]”.

Consider `Cc1c(O)cccc1C(=O)N[C@@H](CSc1ccccc1)[C@H](O)CN1C[C@H]2CCCC[C@H]2C[C@H]1C(=O)NC(C)(C)C`, for which, in assay [11], the outcome was “inactive”. Besides, the Potency result in assay [2] and in [3] was “inactive” in each case.

Consider `Cc1cc2c(cc1S(N)(=O)=O)S(=O)(=O)CCC2`, for which the Potency entry in assay [2] and in assay [3] was “inactive” in each case.

On to `CO/N=C(\C(=O)N[C@@H]1C(=O)N2C(C(=O)O)=C(CSc3nc(=O)c(O)nn3C)CS[C@H]12)c1csc(N)n1`, for which the Potency in [2] was 9.04 µM (active).

As for `CCC(=O)c1ccc(O)cc1`, the Potency result in assay [2] and in assay [3] was “inactive” throughout.

As to `C[C@@H](O)[C@H](N)C(=O)O`, the Potency entry in [2] and in assay [3] was “inactive” throughout.
